Assay outcomes deposited in PubChem BioAssay by National Center for Advancing Translational Sciences (NCATS).
S-ASM inh: human S-ASM enzyme inhibition | Potency, µM (top dose mostly 57.5 µM), for the others: at the top dose activity change, negative = inhibition, usual class: inhibitors | hit rate 0.006% among 340,000 | AID 504937 | placental ASM, HMU-PC fluorogenic substrate, 60 min | P17405; note: potency is the fitted concentration of half-maximal effect
Target sequence (P17405 47-631 limits assumed): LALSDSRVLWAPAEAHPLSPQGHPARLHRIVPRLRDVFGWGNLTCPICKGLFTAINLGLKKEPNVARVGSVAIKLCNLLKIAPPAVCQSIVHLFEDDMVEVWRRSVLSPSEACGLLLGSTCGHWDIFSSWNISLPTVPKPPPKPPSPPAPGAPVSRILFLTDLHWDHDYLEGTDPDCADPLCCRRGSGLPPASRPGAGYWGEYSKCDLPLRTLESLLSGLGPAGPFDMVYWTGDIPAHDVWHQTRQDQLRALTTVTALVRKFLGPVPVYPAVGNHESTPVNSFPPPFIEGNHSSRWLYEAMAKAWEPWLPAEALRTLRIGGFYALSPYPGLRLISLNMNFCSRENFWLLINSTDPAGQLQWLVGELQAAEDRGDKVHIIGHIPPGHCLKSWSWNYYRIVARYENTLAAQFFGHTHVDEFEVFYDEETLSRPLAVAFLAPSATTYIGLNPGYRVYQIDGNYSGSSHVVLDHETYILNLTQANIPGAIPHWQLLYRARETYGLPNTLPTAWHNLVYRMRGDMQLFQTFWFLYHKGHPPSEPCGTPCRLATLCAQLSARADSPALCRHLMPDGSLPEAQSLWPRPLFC
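HMU-PC0 cleavage (9 uM final) by human placental ASM, 60 min at 37 °C following 10 min compound exposure at RT; stopped at pH 10, fluorescence Ex 386/Em 447 nm.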
IL1B secr inh: blocks inflammasome-driven IL-1 beta release; hit rate 4.7% among 360,000; activity change, % at 57.5 µM; THP-1 LPS/ATP IL-1B secretion, AlphaLISA, 16 h; stronger effect = lower value; in the data active = activity change below about -50%; inconclusive = mostly about -30% to -49%; note: % is set by controls: 0 for no effect and ±100 for the full control effect
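THP-1 cells pretreated 1 hr with compounds (up to 57.5 uM final), then stimulated with LPS (250 ng/mL final) plus ATP (1.25 mM final); secreted IL-1B measured by AlphaLISA after 16 hr, decreased signal indicating inhibition.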
TGFb SMAD3 inh: inhibitors of TGF-b signaling; HepG2 CAGA-GFP TGF-b/SMAD3 reporter, GFP fluorescence, 18 h; TGF-beta stimulated, 500 pg/mL final; Potency, µM (titrated, usually from 46.1 µM), inactives show top-dose activity, negative = inhibition, actives largely listed as inhibitors; hit rate 1.2% among 410,000; AID 588855; note: potency is the fitted concentration of half-maximal effect; % is set by controls: 0 for no effect and ±100 for the full control effect; nearly all actives have a fitted effect of over 65% in size
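HEPG2 CAGA-GFP, 1000 cells/well; 2 h settle, 37 C; cpd via pin tool; TGF-b 500 pg/mL final; 18 h, 37 C; GFP imaging ex488/em500-530; %Activity normalised to -TGF-b and +DMSO controls; CRC fit, curve class.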
DT40 TDP1 no CPT: qHTS for Inhibitors of human tyrosyl-DNA phosphodiesterase 1 (TDP1): qHTS in cells in absence of CPT. DT40 Tdp1-/- hTDP1 cells, no CPT, ATP luminescence, 48 h. Potency, µM (titrated, usually from 46.2 µM), for the others: top-dose activity change, negative = growth inhibition, hits mostly inhibitors. hit rate 15% among 420,000. AID 686978, 2013; note: potency is the fitted concentration of half-maximal effect; % is set by controls: 0 for no effect and ±100 for the full control effect; nearly all actives have a fitted effect of over 55% in size
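Seeded 400 DT40-hTDP1 cells/well (vehicle DMSO, no 20 nM CPT); pinned compounds; ≥48 hr at 37 °C; CellTiter-Glo luminescence as viability measure.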
DT40 TDP1 CPT: DT40-hTDP1 cell growth loss with CPT; chicken DT40 Tdp1-/-;hTDP1 cells + 20 nM CPT, ATP luminescence, 48 h; Potency, µM (doses to about 46.2 µM), for inactives: at the top dose activity change, negative = growth inhibition, most hits filed as inhibitors; hit rate 12% among 420,000; AID 686979; note: potency is the fitted concentration of half-maximal effect; % is set by controls: 0 for no effect and ±100 for the full control effect; nearly all actives have a fitted effect of over 55% in size
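Chicken DT40 Tdp1-/- cells stably complemented with human TDP1 were seeded at 400 cells/well in medium containing 20 nM camptothecin, exposed to pin-transferred compounds, and grown at 37 °C for at least 48 hr. Viability was read as ATP luminescence.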
HepG2 viability: counter-screen for TGF-b inhibitors: cytotoxicity in HepG2 cells | HepG2 CAGA-GFP viability, ATP luminescence, 18 h | Potency, µM (doses to about 46.1 µM), for inactives: at the top dose activity change, negative = cytotoxicity, most hits filed as cytotoxic | hit rate 0.76% among 410,000 | AID 588856; note: potency is the fitted concentration of half-maximal effect
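CellTiter-Glo luminescence gave cytotoxicity after 18 hours at 37 degrees C. The cells were HepG2 CAGA-GFP in 1% FBS DMEM, stimulated with 500 pg/mL TGF-beta after compound addition. %Activity was normalised to no-cell wells (complete cell-killing) and DMSO (no toxicity), and curves were fitted and classified.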
* = called active by the depositor; ? = inconclusive; . = not tested or not shown. Rows were chosen to be rich in hits. Some 19% of all compounds tested hit in one or more screens of this group. Unless noted, calls come from the whole dose curve; as a rule, active = well fitted curve in the direction sought with a large enough effect; inconclusive = small, poorly fitted or top-dose-only effect, or another doubt; inactive = no such curve, though single readings can be large; an effect the other way counts as inactive or inconclusive.

SMILES	S-ASM inh	IL1B secr inh	TGFb SMAD3 inh	DT40 TDP1 no CPT	DT40 TDP1 CPT	HepG2 viability
Cc1ccc(NC(=O)c2cc(NC(=O)c3ccco3)ccc2N2CCOCC2)cc1	-16.0%	-25.9	0.0%	16.4µM*	?	-17.5%
O=C(Nc1ccc(N2CCOCC2)c2nonc12)C1CCCC1	-5.5%	-20.6	2.2%	25.9µM*	18.4µM*	-22.3%
COc1cc(/C=N/NC(=O)c2cccc(C)c2)ccc1OCC(=O)Nc1ccccc1	-10.1%	13.2	-7.4%	18.4µM*	?	3.2%
CC(OC(=O)Cc1ccccc1[N+](=O)[O-])C(=O)Nc1ccc(Cl)cn1 (centres undefined)	4.2%	28.7	-12.8%	-16.4%	-14.4%	-2.5%
C=CC[C@H](CC(=O)NCCO)C(=O)NCCOC(=O)[C@@H](CC=C)CC(=O)OC(C)(C)C	-2.6%	21.8	22.7%	2.1%	4.8%	19.2%
Cc1ccc(-c2ccc(CN3C(CC(C)C)C(=O)N(Cc4cn(CCC5OCCO5)nn4)CCS3(=O)=O)cc2)cc1 (centres undefined)	.	-21.2	22.4µM*	13µM*	14.6µM*	11.2µM*
Brc1ccc(-c2nc(N/N=C/c3cccnc3)c3ccccc3n2)cc1	-13.9%	22.7	-4.0%	13µM*	11.6µM*	-50.0%
Cc1ccc(C)c(N(C(=O)CCC(=O)Nc2cc(C)on2)C(C(=O)NC2CCCC2)c2ccco2)c1 (centres undefined)	0.3%	-6.2	0.0%	23.1µM*	16.4µM*	22.7%
Cc1[nH]c2ccc(-c3nnc(SCC(=O)c4ccccc4F)o3)cc2c1C	-5.1%	7.4	-11.5%	18.4µM*	-71.7%	-25.8%
COc1ccc(Cl)cc1C(=O)NNC(=O)CNC(=O)c1ccco1	2.6%	6.7	-12.9%	0.4%	-9.8%	-7.9%
CCC(C(=O)NCc1ccccc1)n1ncn2c(cc3occc32)c1=O (centres undefined)	.	.	?	-11.7%	-0.8%	11.8%
COc1ccc(-n2cc(-c3ccccc3)[n+]3c2CCCCC3)cc1	2.3%	?	-22.3%	1.16µM*	5.8µM*	-16.6%
C#CCOc1ccccc1/C=N/NC(=O)c1ccccc1OCc1ccccc1	-1.0%	-4.8	-0.7%	20.6µM*	?	-17.6%
N#CC1=C(N)NC(SCC(=O)c2ccc(Br)cc2)=C(C#N)C12CCCCC2	?	-6.7	?	?	?	-34.7%
Cc1cccc(C(=O)NNc2ncnc3c2cnn3-c2ccc(C)cc2C)c1	.	.	-1.7%	?	23.1µM*	-12.1%
Cc1nc2ccn(Cc3cccs3)c(=O)c2cc1C(=O)N1CCN(c2ccc(F)cc2)CC1	.	.	?	?	?	-17.3%
O=C(CC1SC(=Nc2cccc3ccccc23)N(Cc2ccccn2)C1=O)Nc1ccccc1Br (centres undefined)	-13.7%	-4.0	-22.3%	2.31µM*	4.61µM*	-40.4%
CS(=O)(=O)N1CCC(C(=O)N2CCN(c3cccc(Cl)c3)CC2)CC1	-2.9%	10.2	-2.7%	-29.2%	1.3%	-4.6%
Cc1ccc(-c2csc3nc(CN(C)Cc4ccccc4)[nH]c(=O)c23)cc1	-3.6%	31.5	?	25.9µM*	?	-34.2%
O=C(Nc1cccc(F)c1)C1CCCN(S(=O)(=O)c2cccc3cccnc23)C1 (centres undefined)	-6.5%	-27.6	?	23.1µM*	18.4µM*	3.2%
O=C(Nc1cc(Cl)cc(Cl)c1)c1cc(S(=O)(=O)N2CCc3ccccc3C2)ccc1F	.	.	-3.9%	?	?	-1.2%
COc1cccc(NC(=O)CSC2=C(C#N)C(c3ccco3)C3=C(CCCC3=O)N2)c1 (centres undefined)	15.1%	?	-6.1%	-12.7%	3.5%	-16.4%
CC12CCC(/C(=C/NNc3ccc([N+](=O)[O-])cc3[N+](=O)[O-])C1=O)C2(C)C (centres undefined)	.	-6.5	?	18.4µM*	18.4µM*	-39.1%
CCc1ccccc1NC(=O)Cn1nnc(C(=O)NCc2cccc(OC)c2)c1N	0.0%	17.9	11.2%	?	?	8.9%
COc1ccc2c(c1)c1c(c(=O)n(-c3cccc(Cl)c3)c(=O)n1C)n2C	.	.	3.9%	-7.7%	-5.0%	1.0%
SMILES	S-ASM inh	IL1B secr inh	TGFb SMAD3 inh	DT40 TDP1 no CPT	DT40 TDP1 CPT	HepG2 viability
O=C(O)c1cccc2c1C(=O)c1cccc3snc-2c13	96.7%	1.1	4.3%	-25.7%	-14.2%	15.5%
O=C(CCn1c2c(c3ccccc31)CCCC2)NNC(=O)c1ccc([N+](=O)[O-])cc1	-12.5%	-1.8	?	11.6µM*	20.6µM*	-3.9%
CCN(CC(=O)Nc1ccc(Br)cc1F)CC(=O)NC1CCS(=O)(=O)C1 (centres undefined)	-0.2%	-7.8	15.3%	-21.6%	-28.4%	4.9%
COc1ccc(OC)c(NC(=O)c2cc(OC(C)=O)cc(C(=O)Nc3cc(OC)ccc3OC)c2)c1	-2.1%	-10.3	?	10.3µM*	?	-25.4%
CCCC/C=C1/CCC(CN(C)C)C1=O (centres undefined)	1.3%	-27.8	-9.5%	2.31µM*	2.06µM*	-3.7%
C=CCNC(=O)N1CCc2[nH]c3ccc(F)cc3c2C1	1.6%	-6.9	17.7%	2.6%	2.7%	6.8%
CC(=O)N1CCN(S(=O)(=O)c2cccc(C(=O)OCC(=O)N(CCC#N)c3ccc(F)cc3)c2)CC1	11.7%	7.1	-3.9%	3.1%	-6.1%	-9.2%
Cc1cc(C)c2sc(N(CCN(C)C)C(=O)c3c(F)cccc3F)nc2c1	-4.1%	-71.1*	?	?	-29.0%	-39.8%
COc1ccc(C)cc1NC(=O)c1ccc2c(c1)OCO2	4.9%	1.7	17.9%	-24.9%	-12.1%	-31.9%
Cc1ccccc1C1=C/C(=C(\SS/C(C(=O)c2ccc(OCC(=O)O)c(Cl)c2Cl)=C2\C=C(c3ccccc3C)SS2)C(=O)c2ccc(OCC(=O)O)c(Cl)c2Cl)SS1	-27.2%	?	-14.2%	12.7%	5.2%	7.4%
COc1ccc(/C=N/NC(=O)c2cccc(NC(=O)c3ccccc3Cl)c2)cc1OC	-6.6%	21.6	-0.3%	?	-11.6%	12.5%
NC(=O)c1sc2nc(-c3ccccc3)ccc2c1N	85.0%	-10.6	-8.0%	4.6%	17.8%	-8.8%
CCC(C)(C)NC(=O)C1CCCN(S(=O)(=O)c2ccc3c(c2)CC(C)N3C(=O)C2CC2)C1 (centres undefined)	-0.6%	-26.1	-5.5%	-11.4%	?	-5.1%
